# From ChEMBL document CHEMBL1201862, “PubChem BioAssay data set” (2004)
# Out of some 58,000 sequences screened, about 4,600 (7.9%) were called active. No stated cut-off is given here; in the data, active = GI50 up to about 1.1 µM and inactive = higher. For the sample, actives were picked, then their nearest neighbours and some sequences at random. Entries with a potency or affinity are not part of this list.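 Cells were grown in 96-well plates and exposed to each compound for 48 hours at five concentrations; endpoints were interpolated linearly between bracketing concentrations, or set to the highest concentration if not reached. GI50: concentration for 50% inhibition of growth.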
# Test system: SW-620
# Assay: NCI tumour cell line growth inhibition, 48 h
row,Substance,GI50
1,"cis-Bis[[(trimethylsilyl)methyl]amino]tetrachloroplatinum(IV), CHEMBL2146191",2.4 µM
2,"[Bis(aminomethyl)ethylmethylsilane]tetrachloroplatinum(IV), CHEMBL2146192",1.02 µM
3,"[Bis(aminomethyl)diethylsilane]tetrachloroplatinum(IV), CHEMBL2146203",0.483 µM
4,"[Bis(aminomethyl)pentamethylenesilane]dichloropaltinum(II), CHEMBL2146202",6.7 µM
5,"[Bis(aminomethyl)dimethylsilane]dichloroplatinum (II), CHEMBL2146201",4.86 µM
6,"[Bis(aminomethyl)dimethylsilane]tetrachloroplatinum(IV), CHEMBL2146190",1.89 µM
7,"[Bis(aminomethyl)pentamethylenesilane]tetrachloropaltinum(IV), CHEMBL2146204",1.06 µM
8,"[Bis(aminomethyl)tetramethylenesilane]tetrachloropaltinum(IV), CHEMBL2146189",1.49 µM
9,"CISPLATIN, CHEMBL11359",3.87 µM
10,"mu-(1,7-nanodiamine-N,N')bis-(cis-aminedichloroplatimum (II)), CHEMBL2146215",32.1 µM
11,"[Bis(aminomethyl)tetramethylenesilane]dichloropaltinum(II), CHEMBL2146205",5.16 µM
